Experimental findings from PubChem BioAssay AID720648 (The Scripps Research Institute Molecular Screening Center, 2013) are described below.

The campaign covered roughly 370,000 compounds. About 3,100 (0.84%) were called active. The entries come from a sample that favours actives as a whole. Values without a mark were called inactive.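 How the source made its calls: active means inhibition above the mean of compounds lying between control limits plus 3 SD, set per campaign (cut at about 8.5% in these data); inactive means the rest.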

In this assay the target is Disintegrin and metalloproteinase domain-containing protein 17 (Homo sapiens) (UniProt P78536). Nature of the assay: inhibition of ADAM17 peptide cleavage – biochemical, QFRET, primary screen (AID 720648).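 Further: 0% = DMSO-only wells as the low control.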 The note with it: recombinant ADAM17, EDANS/DABCYL FRET peptide cleavage; at 6.95 µM; hits give high values.
Disintegrin and metalloproteinase domain-containing protein 17 (Homo sapiens), sequence (P78536 215-824 limits assumed): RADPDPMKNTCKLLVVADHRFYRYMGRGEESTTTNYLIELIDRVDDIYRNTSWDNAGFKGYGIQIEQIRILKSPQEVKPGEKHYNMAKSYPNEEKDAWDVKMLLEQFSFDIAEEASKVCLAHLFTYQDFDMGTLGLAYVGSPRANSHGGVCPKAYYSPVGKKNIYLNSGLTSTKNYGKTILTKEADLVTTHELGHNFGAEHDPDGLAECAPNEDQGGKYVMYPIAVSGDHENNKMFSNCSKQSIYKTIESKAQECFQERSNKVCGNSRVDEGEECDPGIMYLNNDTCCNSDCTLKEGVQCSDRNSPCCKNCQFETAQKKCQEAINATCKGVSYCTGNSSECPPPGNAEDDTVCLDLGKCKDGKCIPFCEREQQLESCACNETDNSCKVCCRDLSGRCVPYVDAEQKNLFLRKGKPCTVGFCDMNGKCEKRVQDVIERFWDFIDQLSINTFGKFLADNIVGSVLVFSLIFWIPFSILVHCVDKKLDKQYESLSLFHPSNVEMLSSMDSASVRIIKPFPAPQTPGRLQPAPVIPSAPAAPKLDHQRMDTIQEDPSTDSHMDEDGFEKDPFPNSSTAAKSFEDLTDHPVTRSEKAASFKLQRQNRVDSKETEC
The term inhibition denotes the change of the read-out against control, counted positive when it falls. Turning to `COC(=O)[C@]12C[C@H](CC(=O)N3CCOCC3)C(=O)N(Cc3ccc(Cl)cc3Cl)C1=C[C@H](C(C)C)O[C@@H]2C1CC1`, the inhibition is -2%.
With `CSCCC(NC(=O)COc1ccccc1)C(=O)N1CCN(c2cccc(C(F)(F)F)c2)CC1` (stereo not given), the inhibition is 0.72%.
As to `COC(CNC(=O)[C@H](Cc1ccccc1)NC1(C(=O)NC2CCCCC2)CCCCC1)OC`, the inhibition is -1.27%.
For `CCOc1ccc(-c2n[nH]c(=S)n2/N=C/c2cc3c(cc2[N+](=O)[O-])OCO3)cc1` the value was -4.26%.
Turning to `CC1(C(=O)NCc2ccc3c(c2)OCO3)CCN1CCc1ccccc1` (stereo not given), the inhibition is 4.37%.
`O=C(OCC#CCSc1nnc(-c2ccco2)o1)c1ccc(F)cc1`: the inhibition is -3.45%.
Take `CCOC(=O)c1c(S(=O)(=O)Nc2cccc(Cl)c2)c(C)n(C)c1C`: the inhibition is -9.22%.
In the case of `Cc1ccc(C)c(NC(=S)NNC(=S)Nc2ccc(C(C)C)cc2)c1`, the inhibition is 11% (active).
As for `COC(=O)C1CN(CC(C)C)CCS(=O)(=O)N1Cc1ccc(C)cc1` (stereo not given), the inhibition was -8.74%.
Then `CCCCn1nnnc1C(c1cccc(OC)c1OC)N1CCN(C/C=C/c2ccccc2)CC1` (stereo not given), with 3.3%.
For the molecule `COc1ccc(CC(N)c2csc(NC(=O)Nc3ccc(C(C)C)cc3)n2)cc1` (stereo not given), the inhibition was 2.77%.
`COc1cc(C2CC(=O)N3CN(Cc4ccccc4)CSC3=C2C#N)ccc1OCc1ccccc1` (stereo not given): the inhibition was 10.2% (active).
As to `CC(C)(C)OC(=O)NCCc1ccccc1/C=C/S(=O)(=O)NCc1ccc(F)cc1`, the inhibition was 1.57%.
`CN(C)CC(=O)N[C@@H]1C[C@@H]2O[C@H](CO)CC[C@@H]2O[C@@H]1CCc1ccc(C#Cc2ccccc2)cc1`: the inhibition was 3.01%.
Turning to `C=CCN1C(C(=O)OC)CN(Cc2cn(Cc3ccccc3)nn2)CCS1(=O)=O` (stereo not given), the inhibition was 1.41%.
As for `CC(C)CNc1cccc2c1S(=O)(=O)N(Cc1cn(Cc3ccccc3C(F)(F)F)nn1)Cc1ccccc1O2`, the inhibition is -9.08%.
Turning to `CN1C(=O)C(CC(=O)Nc2ccccc2)S/C1=N/c1nccs1` (stereo not given), the inhibition is -3.53%.
Then `C=CCN1[C@H](CC(C)C)COc2cccc(N3CCCC3)c2S1(=O)=O`, with -8.01%; and `COc1cccc(C2CC(c3cccs3)=NN2C(=O)CSC2=NCCS2)c1OC` (stereo not given), with -4.82%.
Regarding `CCCNC(=O)C1CC(=O)N(c2ccc(OCc3ccccc3)cc2)C1` (stereo not given), the inhibition is -1.62%.
In the case of `CCC(=O)c1c(CC)c2n3c1=CC[C@H]3CC(Br)C=2` (stereo not given in full), the inhibition was -4.68%.
In the case of `COC(=O)[C@]12C[C@H](CC(=O)NCc3ccccc3)C(=O)N(CCC3=CCCCC3)C1=C[C@H](C(C)C)O[C@@H]2C1CC1`, the inhibition is 6.48%.
Regarding `CN(NS(=O)(=O)c1cccs1)c1ncc(C(F)(F)F)cc1Cl`, the inhibition was -1.66%.
As to `O=C(CC1SC(=Nc2ccccc2)N(Cc2ccccn2)C1=O)Nc1cccc(Cl)c1` (stereo not given), the inhibition is 9.62% (active).
With `O=Nc1c(O)cc(O)c2ccccc12`, the inhibition is 10.5% (active).
In the case of `Cc1ccc(OCCOc2cccc(/C=N/NC(N)=O)c2)cc1`, the inhibition was -1.45%.
Take `O=C(NC1CCCCN(Cc2cccc(C(F)(F)F)c2)C1=O)c1ccccc1I` (stereo not given): the inhibition was -0.37%.
For `COc1cccc(CNc2nc(NCc3cccs3)nc3ccsc23)c1` the value was 0.1%.
In the case of `COc1ccc(CCN(C(=O)COc2ccccc2)c2nc(-c3ccccc3)cs2)cc1OC`, the inhibition was 9.24% (active).
With `CCCCOCCCNC(=O)C[C@H]1C[C@@]2(C(=O)OC)C(=C[C@H](C(C)(C)C)O[C@@H]2C)N(CCc2ccc(OC)c(OC)c2)C1=O`, the inhibition was 4.52%.
For `CCOC(=O)c1cccc(NC(=O)CCn2nnc3ccccc32)c1`, the inhibition was -1.7%.
Turning to `COC(=O)C[C@@H]1CC[C@H]2[C@@H](COc3ccc(NS(=O)(=O)CC(F)(F)F)cc3C(=O)N2C)O1`, the inhibition is -6.55%.
In the case of `Cc1ccc(-c2n[nH]c(=S)n2/N=C/c2cc3c(cc2[N+](=O)[O-])OCO3)cc1`, the inhibition was 8.7% (active).
Take `Cc1ccc(OCc2nnc(SC/C=C/c3ccccc3)n2Cc2ccco2)cc1`: the inhibition is 10.7% (active).
With `O=C(NC1CCCCN(Cc2ccc(Cl)cc2)C1=O)c1ccc(Br)cc1` (stereo not given), the inhibition is 5.04%.
Then `C=CCN(C)CC#Cc1ccccc1`, with 4%; and `COC1=C[C@H](C(=O)NCCNC(C)=O)[C@H](C)[C@@H](c2ccccc2)CC1=O`, with -1.19%.
Then `O=C1/C(=C\c2ccsc2)NC(=S)N1c1ccccc1`, with 9.7% (active); and `O=C(Nc1cc(-c2ccccc2)nn1-c1ccccc1F)c1ccc([N+](=O)[O-])cc1`, with 2.52%; and `COc1ccc(C(=O)OCCN(C)C2CN(Cc3cn(Cc4cccc(C)c4)nn3)S(=O)(=O)C2)cc1OC` (stereo not given), with 0%.
Regarding `COc1ccc(-n2c(SCC(=O)Nc3ccccc3-c3ccccc3)nnc2-c2cccnc2)cc1`, the inhibition was -1.39%.
Take `O=C1C(=O)N(Cc2ccc(-c3ccsc3)cc2)c2ccc(OC(F)(F)F)cc21`: the inhibition is 1.76%.
Then `O=C(NCc1ccco1)C1CCCN(S(=O)(=O)c2ccc(Cl)s2)C1` (stereo not given), with -1.38%; and `CC(C)(C)OC(=O)NCc1cc(F)ccc1/C=C/S(=O)(=O)NCCc1ccccc1`, with 4.18%; and `O=C(Nc1ccccc1C(=O)NCCCn1ccnc1)c1ccc(Cl)cc1Cl`, with 2.53%.
Take `CC(C)C(C#CC1CC1)N(Cc1ccc2c(c1)OCO2)C(N)=NC(=O)/C=C/c1cccc(C(F)(F)F)c1` (stereo not given): the inhibition is -3.71%.
Take `Cc1ccccc1CN1CCCCC(NC(=O)c2cccc(C#N)c2)C1=O` (stereo not given): the inhibition is -3.86%.
Then `COc1ccc(Cl)cc1C=CC=NNC(=O)c1ccncc1`, with -4.19%.
On to `CCOC(=O)c1cccc(NC(=O)CN(C)S(=O)(=O)c2ccc(-c3cocn3)s2)c1`, for which the inhibition was 9.31% (active).
Consider `O=C(OC12CCCN(C1)/C(=C/c1ccccc1)C2)c1ccco1` (stereo not given), for which the inhibition is 6.28%.
For `COc1ccc(C(=O)Nc2ccc(C3(C#N)CCCC3)cc2)cc1OC`, the inhibition was 8.73% (active).
Regarding `CC(C)CNc1cccc2c1S(=O)(=O)N(Cc1cn(Cc3ccc(Cl)cc3)nn1)Cc1ccccc1O2`, the inhibition was -4.11%.
`Cc1cc(=O)[nH]c(SCC(=O)Nc2ccc(F)cc2F)n1`: the inhibition was 6.65%.
Regarding `COc1ccc(-c2ccc(CN3C(CC(C)C)C(=O)N(Cc4cn(CC5CCCCC5)nn4)CCS3(=O)=O)cc2)cn1` (stereo not given), the inhibition is 3.81%.
Then `CC(C)N1CCCCC(NC(=O)c2ccc3ccccc3c2)C1=O` (stereo not given), with -4.85%.
